Measurements: PubChem BioAssay (Tox21)
Records with an inconclusive call do not appear. Calls of active or inactive are those of the source. Unless noted, the call rests on the fitted dose curve; in most records, active means well fitted curve in the direction sought with a large enough effect in the repeat runs; inconclusive means weak or mixed curves; inactive means no such curve, though single readings can be large; an effect the other way counts as inactive or inconclusive.

What was measured:
[1] = qHTS assay to identify small molecule agonists of the peroxisome proliferator-activated receptor delta (PPARd) signaling pathway - cell viability counter screen (AID 743211); further: nearly all actives have a fitted effect of over 55% in size
How it was run: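 In the same wells used for beta-lactamase reporter measurement, cytotoxicity is scored by CellTiter-Glo. HEK293H PPARd-bla cells receive compound for 17 h at 37C following a 5 h settling period.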

[2] = biological target: Peroxisome proliferator-activated receptor delta (Homo sapiens) (UniProt Q03181); assay: qHTS assay to identify small molecule agonists of the peroxisome proliferator-activated receptor delta (PPARd) signaling pathway (AID 743212; calls by dose curve)
How it was run: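 HEK293H PPARd-bla cells; 5 h preincubation 37 C/5% CO2; compound (DMSO) 37 C; LiveBLAzer B/G FRET substrate 2 h RT; fluorescence intensity.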

[3] = qHTS assay to identify small molecule antagonists of the peroxisome proliferator-activated receptor delta (PPARd) signaling pathway - cell viability counter screen (AID 743213); further: nearly all actives have a fitted effect of over 50% in size
How it was run: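 PPARd-bla HEK293H cells were treated with compounds plus agonist L165041 (300 nM final) for 17 h at 37 C. Viability was then read in the same wells by CellTiter-Glo luminescence after 30 min at room temperature.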

[4] = biological target: Peroxisome proliferator-activated receptor delta (Homo sapiens) (UniProt Q03181); assay: qHTS assay to identify small molecule antagonists of the peroxisome proliferator-activated receptor delta (PPARd) signaling pathway (AID 743215; active means well fitted inhibition curve with a large enough effect in the signal ratio in the repeat runs, not every such curve was filed as active; the % refers to the signal ratio;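 further: cells stimulated with agonist L165041 at 300 nM final during compound exposure; series mostly up to about 62 µM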)
How it was run: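 Inhibition of L165041-driven (300 nM final) PPARd signaling is scored in HEK293H UAS-bla cells. Exposure lasts 17 h at 37 C; beta-lactamase activity is then read by FRET substrate fluorescence after 2 h at room temperature.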

[5] = qHTS assay to identify small molecule agonists of the farnesoid-X-receptor (FXR) signaling pathway - cell viability counter screen (AID 743218); further: nearly all actives have a fitted effect of over 45% in size
How it was run: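 Cytotoxicity counter-screen run in parallel, same wells: FXR-UAS-bla HEK 293T cells dosed 16 h at 37 C, viability read by CellTiter-Glo luminescence after 30 min at room temperature.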

[6] = qHTS assay to identify small molecule antagonists of the farnesoid-X-receptor (FXR) signaling pathway - cell viability counter screen (AID 743221; active means well fitted cell-killing curve with a large enough effect in the repeat runs, not every such curve was filed as active; further: nearly all actives have a fitted effect of over 50% in size)
How it was run: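 Here viability was scored by luminescence after CellTiter-Glo addition to wells already read for beta-lactamase. Prior treatment: compound plus CDCA (50 uM final), 16 h, 37 C, HEK 293T FXR-bla cells.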

[7] = biological target: Vitamin D3 receptor (Homo sapiens) (UniProt P11473); assay: qHTS assay to identify small molecule antagonists of the vitamin D receptor (VDR) signaling pathway (AID 743223; active means well fitted inhibition curve with a large enough effect in the signal ratio in the repeat runs, not every such curve was filed as active; the % refers to the signal ratio)
How it was run: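 Inhibition of agonist-driven VDR signalling is scored in VDR-bla cells: 3 nM final 1alpha,25-dihydroxyvitamin D3 plus compound, 16 h at 37C, then beta-lactamase detection by FRET substrate fluorescence after 2 h.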

[8] = qHTS assay to identify small molecule agonists of the vitamin D receptor (VDR) signaling pathway - cell viability counter screen (AID 743224); further: series mostly up to about 63 µM; nearly all actives have a fitted effect of over 50% in size
How it was run: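 Viability is measured in the same wells as the VDR-bla reporter assay: after 16 h compound treatment and 2 h substrate loading, CellTiter-Glo is added and luminescence read 30 min later.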

[9] = qHTS assay to identify small molecule antagonists of the vitamin D receptor (VDR) signaling pathway - cell viability counter screen (AID 743225); further: nearly all actives have a fitted effect of over 50% in size
How it was run: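 Compounds were pinned onto VDR-bla HEK 293T cells together with 1-alpha,25-dihydroxyvitamin D3 at 3 nM final. After 16 h at 37C and 5% CO2 plus the reporter readout, cell viability was measured by CellTiter-Glo luminescence (30 min, room temperature).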

[10] = qHTS assay to identify small molecule agonists of the NFkB signaling pathway (AID 1159509; active means well fitted curve in the direction sought with a large enough effect in the signal ratio in the repeat runs, not every such curve was filed as active; the % refers to the signal ratio; further: series mostly up to about 61 µM)
How it was run: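 ME-180 NFkB-bla, 2,000 cells/well, overnight plating; cpd pinned in DMSO, 5 h 37 C; B/G FRET substrate 1.5 h RT; ex 405, em 460/530 nm.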

[11] = qHTS assay to identify small molecule agonists of the NFkB signaling pathway - cell viability counter screen (AID 1159515; calls by dose curve; further: series mostly up to about 61 µM; nearly all actives have a fitted effect of over 55% in size)
How it was run: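 Multiplexed viability readout: after the 5 hr compound exposure and 1.5 hr FRET substrate step, CellTiter-Glo reagent went into the same NFkB-bla ME-180 wells; ATP luminescence was measured after 30 min at room temperature.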

[12] = qHTS assay to identify small molecule agonists of the endoplasmic reticulum stress response signaling pathway (AID 1159516; active means well fitted activation curve with a large enough effect in the signal ratio in the repeat runs, not every such curve was filed as active; the % refers to the signal ratio)
How it was run: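 Tox21 10K library screened in quantitative HTS format on ESRE-bla HeLa cells, a beta-lactamase reporter under ER stress response element control; 5 hr treatment, FRET read.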

[13] = qHTS assay to identify small molecule agonists of the endoplasmic reticulum stress response signaling pathway - cell viability counter screen (AID 1159517; calls by dose curve)
How it was run: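 HeLa cells carrying an ESRE-driven beta-lactamase reporter receive compound for 5 hr at 37 C. Cell viability is then gauged with CellTiter-Glo by luminescence, 30 min at room temperature.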

[14] = qHTS assay to identify small molecule antagonists of the retinoid-related orphan receptor gamma (ROR-gamma) signaling pathway - cell viability counter screen (AID 1159520); further: nearly all actives have a fitted effect of over 50% in size
How it was run: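 Cytotoxicity was read from cellular ATP (CellTiter-Glo luminescence) after 16 hr at 37 C with 1 uM doxycycline induction. The inducer was added 2 hr after compound transfer to Tet-on ROR gamma CHO cells.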

[15] = biological target: Nuclear receptor ROR-gamma (Homo sapiens) (UniProt P51449); assay: qHTS assay to identify small molecule antagonists of the retinoid-related orphan receptor gamma (ROR-gamma) signaling pathway (AID 1159521; further: nearly all actives have a fitted effect of over 50% in size; further: potency means the concentration at half of the fitted maximal effect)
How it was run: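 Test compounds were applied to Tet-on RORγ CHO cells 2 h ahead of doxycycline hyclate (1 uM final). Luciferase reporter activity was quantified by luminescence after 16 h at 37 C and 5% CO2.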

[16] = qHTS assay to identify small molecule agonists of the AP-1 signaling pathway - cell viability counter screen (AID 1159525; calls by dose curve; further: nearly all actives have a fitted effect of over 55% in size)
How it was run: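 Luminescent ATP readout (Cell Titer Glo, 30 min RT), normalised to DMSO and tetra n-octyl ammonium bromide controls. Cells were ME-180 AP-1-bla in 0.5% dialyzed FBS Opti-MEM, with a 5 h, 37 °C compound exposure.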

[17] = qHTS assay to identify small molecule agonists of the AP-1 signaling pathway (AID 1159526; calls by dose curve)
[18] = biological target: Vitamin D3 receptor (Homo sapiens) (UniProt P11473); assay: qHTS assay to identify small molecule agonists of the vitamin D receptor (VDR) signaling pathway (AID 743222; calls by dose curve)
How it was run: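 Quantitative HTS agonist-mode screen: compounds in DMSO were pin-transferred onto VDR-bla cells and incubated 16 h at 37C, 5% CO2. Reporter activity was detected with LiveBLAzer B/G FRET substrate after 2 h at room temperature.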

[19] = biological target: Bile acid receptor (Homo sapiens) (UniProt Q96RI1); assay: qHTS assay to identify small molecule antagonists of the farnesoid-X-receptor (FXR) signaling pathway (AID 743217; active means well fitted inhibition curve with a large enough effect in the signal ratio in the repeat runs, not every such curve was filed as active; the % refers to the signal ratio)
How it was run: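 Antagonist mode against 50 uM (final) chenodeoxycholic acid stimulation in FXR-bla HEK 293T cells, 16 h at 37 °C. Inhibition detected as reduced beta-lactamase activity via LiveBLAzer B/G FRET fluorescence after 2 h at room temperature.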

[20] = biological target: Bile acid receptor (Homo sapiens) (UniProt Q96RI1); assay: qHTS assay to identify small molecule agonists of the farnesoid-X-receptor (FXR) signaling pathway (AID 743220; active means well fitted activation curve with a large enough effect in the signal ratio in the repeat runs, not every such curve was filed as active; the % refers to the signal ratio)
How it was run: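 Beta-lactamase reporter under UAS control in GeneBLAzer FXR HEK 293T cells (5000/well) measured with LiveBLAzer FRET substrate after 2 h at room temperature. Compound exposure lasted 16 h at 37C.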

Measured: Potency

Sequence of Vitamin D3 receptor (Homo sapiens) (P11473 whole entry, looked up): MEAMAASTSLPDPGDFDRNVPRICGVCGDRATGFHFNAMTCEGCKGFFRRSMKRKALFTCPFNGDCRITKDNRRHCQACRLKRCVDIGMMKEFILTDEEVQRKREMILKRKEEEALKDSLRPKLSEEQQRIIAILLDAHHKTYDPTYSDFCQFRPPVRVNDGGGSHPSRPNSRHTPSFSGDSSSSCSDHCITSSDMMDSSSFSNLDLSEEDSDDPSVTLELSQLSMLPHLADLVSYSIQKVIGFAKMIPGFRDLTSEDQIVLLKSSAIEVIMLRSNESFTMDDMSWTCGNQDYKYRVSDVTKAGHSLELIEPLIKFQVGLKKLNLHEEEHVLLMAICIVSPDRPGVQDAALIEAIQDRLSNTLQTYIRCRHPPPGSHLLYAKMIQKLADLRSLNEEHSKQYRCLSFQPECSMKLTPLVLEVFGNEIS
Sequence of Peroxisome proliferator-activated receptor delta (Homo sapiens) (Q03181 whole entry, looked up): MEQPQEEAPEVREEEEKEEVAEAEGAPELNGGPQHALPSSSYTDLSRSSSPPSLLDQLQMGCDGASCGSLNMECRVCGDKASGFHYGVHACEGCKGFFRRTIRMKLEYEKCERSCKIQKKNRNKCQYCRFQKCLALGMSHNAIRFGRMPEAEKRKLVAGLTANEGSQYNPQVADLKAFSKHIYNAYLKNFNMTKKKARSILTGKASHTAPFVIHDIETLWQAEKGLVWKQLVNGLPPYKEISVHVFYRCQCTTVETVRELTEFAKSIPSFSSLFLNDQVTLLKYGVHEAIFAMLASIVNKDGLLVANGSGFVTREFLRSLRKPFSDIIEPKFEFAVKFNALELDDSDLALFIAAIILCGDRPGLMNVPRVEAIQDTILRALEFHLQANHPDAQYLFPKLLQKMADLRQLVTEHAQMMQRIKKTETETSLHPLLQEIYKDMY
Sequence of Bile acid receptor (Homo sapiens) (Q96RI1 whole entry, looked up): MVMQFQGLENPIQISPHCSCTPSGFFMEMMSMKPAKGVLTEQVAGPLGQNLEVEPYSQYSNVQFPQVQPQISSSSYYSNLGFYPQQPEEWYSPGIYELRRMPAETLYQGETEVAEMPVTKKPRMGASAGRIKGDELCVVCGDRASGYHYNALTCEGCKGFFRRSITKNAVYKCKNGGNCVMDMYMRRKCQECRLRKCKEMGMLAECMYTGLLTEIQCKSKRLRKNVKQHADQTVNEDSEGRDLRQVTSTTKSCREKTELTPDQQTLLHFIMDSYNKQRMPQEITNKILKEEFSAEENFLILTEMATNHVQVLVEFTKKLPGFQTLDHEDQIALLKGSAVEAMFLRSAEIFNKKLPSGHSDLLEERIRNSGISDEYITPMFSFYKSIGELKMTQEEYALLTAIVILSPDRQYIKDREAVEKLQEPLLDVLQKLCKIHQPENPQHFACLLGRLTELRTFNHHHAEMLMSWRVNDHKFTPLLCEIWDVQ

O=c1oc2ccccc2c(O)c1C1CCCc2ccccc21 (stereo not given)
active: [15] 48.6 µM
inactive: [1] | [2] | [3] | [4] | [5] | [6] | [7] | [8] | [9] | [10] | [11] | [12] | [13] | [14] | [16] | [17]

O=NN1CCCCC1
inactive: [1] | [2] | [3] | [4] | [5] | [6] | [18] | [7] | [8] | [9] | [10] | [11] | [12] | [13] | [14] | [15] | [16] | [17]

CCCCOC(=O)c1ccccc1C(=O)O
inactive: [1] | [2] | [3] | [19] | [20] | [8] | [9] | [10] | [11] | [12] | [13] | [14] | [15] | [16] | [17]

CCOP(=O)(N=C1SCCS1)OCC
inactive: [1] | [2] | [3] | [4] | [5] | [6] | [8] | [10] | [11] | [12] | [13] | [14] | [15] | [16] | [17]
